The values that follow come from PubChem BioAssay.

The target in test [1] is Cell division control protein 42 homolog (Homo sapiens) (UniProt P60953). In words: activated mutant Cdc42 GTP-binding inhibitors, dose response, biochemical, multiplex bead flow cytometry, Bodipy-FL-GTP (AID 1333;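 active = fitted half-maximal concentration within the tested dose range, moderate curve steepness, a statistically real signal drop, and little compound fluorescence or tag-binding interference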). In general terms: A flow cytometer gives signals particle by particle.
Test [2] has the same target. In words: wildtype Cdc42 GTP-binding inhibitors, dose response, biochemical, multiplex bead flow cytometry, Bodipy-FL-GTP (AID 1334;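 active = fitted half-maximal concentration within the tested range, moderate curve steepness, significant signal drop, and little compound fluorescence or bead-linkage interference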). The conditions noted are these: bead-based flow cytometry, Bodipy-FL-GTP binding to GST-Cdc42; at 100 µM (top of the series) unless noted.
For test [3], the target named is GTPase HRas (Homo sapiens) (UniProt P01112). In words: inhibitors of GTP binding to wildtype Ras, dose response, biochemical, multiplex bead flow cytometry (AID 1335;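 active = fitted half-maximal concentration within 10 nM to 100 µM, steepness 0.5 to 2, significant signal drop, low assay interference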). The following applies: bead-based flow cytometry, Bodipy-GTP binding to GST-Ras; at 100 µM (top of the series) unless noted.
Test [4] deals with Ras-related protein Rab-7a (dog), GTP binding. Description: Rab7 GTP binding inhibitors, potency, dose response, biochemical, wildtype, multiplex bead flow cytometry (AID 1336; call rule not given here).
The target of test [5] is Ras-related C3 botulinum toxin substrate 1 (Homo sapiens) (UniProt P63000). Description: wildtype Rac1 GTP binding inhibitors, dose response, biochemical, multiplex bead flow cytometry (AID 1340). The conditions noted are these: GST-Rac1 beads, Bodipy-FL-GTP binding; at 100 µM (top of the series) unless noted.
In test [6] the target is GTPase HRas (Homo sapiens) (UniProt P01112). In words: activated Ras mutant GTP binding inhibitors, dose response, biochemical, multiplex bead flow cytometry (AID 1341;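 active = dose-response curve with midpoint inside the tested range, moderate steepness, significant amplitude and little compound fluorescence or bead-attachment interference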;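 note: GST-tagged constitutively activated Ras mutant immobilized on beads and multiplexed with other GTPases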).

SMILES strings stand for the structures. For part of these data: Measured potencies and affinities stand elsewhere. The source made the active and inactive calls.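 Rule for the calls, unless noted: active = dose curve with midpoint inside tested range, moderate steepness, plateau gap beyond fit error, low compound glow and bead-link interference; inactive = the rest.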

Sequence of Cell division control protein 42 homolog (Homo sapiens) (P60953 whole entry, looked up): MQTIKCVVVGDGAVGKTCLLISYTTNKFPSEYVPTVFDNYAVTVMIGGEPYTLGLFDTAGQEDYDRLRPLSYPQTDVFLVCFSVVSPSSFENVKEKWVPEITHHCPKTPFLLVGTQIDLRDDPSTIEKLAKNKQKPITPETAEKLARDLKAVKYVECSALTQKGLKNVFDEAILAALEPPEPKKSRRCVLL
Sequence of GTPase HRas (Homo sapiens) (P01112 whole entry, looked up): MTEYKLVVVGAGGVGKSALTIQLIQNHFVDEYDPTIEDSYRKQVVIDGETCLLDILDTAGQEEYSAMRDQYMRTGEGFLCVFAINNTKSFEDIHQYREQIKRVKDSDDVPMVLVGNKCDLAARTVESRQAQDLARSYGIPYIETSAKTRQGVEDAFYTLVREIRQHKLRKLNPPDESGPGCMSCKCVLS

As for `O=C(OCCN1CCCCC1)c1cc2ccccc2o1`, the call in test [1], in test [4] and in test [6] was inactive. The same molecule yielded a fluorescence, percent of control (lower = inhibition) in test [2] of 34.8%. In addition, the GTP binding, percent of control in test [3] came to 79.9%. Also, in test [5], the GTP binding signal, raw median fluorescence (lower = inhibition) (MCF (arbitrary fluorescence units)) was found to be 271.
Consider `O=C(CSc1ccccc1)Nc1ccc(C(=O)Nc2cccc(O)c2)cc1`, for which the result in test [1], in test [4] and in test [6] was inactive. In addition, the fluorescence, percent of control (lower = inhibition) in test [2] is 33.6%. This molecule also had a GTP binding, percent of control in test [3] of 77.9%. Moreover, the GTP binding signal, raw median fluorescence (lower = inhibition) (MCF (arbitrary fluorescence units)) in test [5] is 193.
On to `CC(C)(C)C#CC(=O)c1ccc([N+](=O)[O-])cc1`, for which the molecule was called inactive in test [1], in test [4] and in test [6]. Besides, in test [2], the fluorescence, percent of control (lower = inhibition) was found to be 37.9%. Further, the GTP binding, percent of control in test [3] turned out to be 196%. The molecule further displayed a GTP binding signal, raw median fluorescence (lower = inhibition) (MCF (arbitrary fluorescence units)) in test [5] of 49.6.
As for `O=c1[nH]c2ccc(S(=O)(=O)NCc3ccccc3)cc2[nH]1`, the outcome in test [1], in test [4] and in test [6] was inactive. In test [2], this molecule registered a fluorescence, percent of control (lower = inhibition) of 38.1%. Moreover, in test [3], the GTP binding, percent of control was 84.5%. The molecule also gave a GTP binding signal, raw median fluorescence (lower = inhibition) (MCF (arbitrary fluorescence units)) in test [5] of 218.
With `CCOc1ccc(CCNc2ccc3nnc(-c4ccccc4)n3n2)cc1OCC`, the result in test [1], in test [4] and in test [6] was inactive. Further, the fluorescence, percent of control (lower = inhibition) in test [2] worked out at 40.9%. In test [3], this molecule returned a GTP binding, percent of control of 54.2%. In test [5], this molecule registered a GTP binding signal, raw median fluorescence (lower = inhibition) (MCF (arbitrary fluorescence units)) of 141.
For `COc1cc2[nH]c(=S)nc(NCCCOC(C)C)c2cc1OC`, the call in test [1], in test [4] and in test [6] was inactive. In test [2], the fluorescence, percent of control (lower = inhibition) came to 38.7%. The same molecule had a GTP binding, percent of control in test [3] of 50.6%. This molecule also had a GTP binding signal, raw median fluorescence (lower = inhibition) (MCF (arbitrary fluorescence units)) in test [5] of 116.
Consider `COC(=O)c1ccc(COc2ccccc2/C=N/Nc2cccc(C(=O)O)c2)cc1`, for which the result in test [1], in test [4] and in test [6] was inactive. For the same molecule, the fluorescence, percent of control (lower = inhibition) in test [2] is 52.1%. This molecule yielded a GTP binding, percent of control in test [3] of 100%. In test [5], this molecule displayed a GTP binding signal, raw median fluorescence (lower = inhibition) (MCF (arbitrary fluorescence units)) of 274.
Take `Cc1nn(-c2ccc(F)cc2)c(Cl)c1/C=C(\CC(=O)O)c1nc2ccccc2s1`: the molecule was classed as inactive in test [1], in test [4] and in test [6]. The molecule further yielded a fluorescence, percent of control (lower = inhibition) in test [2] of 77.1%. In test [3], this molecule displayed a GTP binding, percent of control of 127%. In test [5], the GTP binding signal, raw median fluorescence (lower = inhibition) (MCF (arbitrary fluorescence units)) was 160.
Regarding `CCn1c(=N)c(S(=O)(=O)c2ccc(C)cc2)cc2c(=O)n3ccccc3nc21`, the outcome in test [1], in test [4] and in test [6] was inactive. In test [2], this molecule gave a fluorescence, percent of control (lower = inhibition) of 36.8%. This molecule gave a GTP binding, percent of control in test [3] of 79.5%. In addition, in test [5], the GTP binding signal, raw median fluorescence (lower = inhibition) (MCF (arbitrary fluorescence units)) stood at 174.
Take `COc1ccc(/C=N/n2c(N)c(S(=O)(=O)c3cccs3)c3nc4ccccc4nc32)cc1OC`: the call in test [1], in test [4] and in test [6] was inactive. In test [2], this molecule showed a fluorescence, percent of control (lower = inhibition) of 37.1%. In test [3], the GTP binding, percent of control came to 49.3%. The molecule further gave a GTP binding signal, raw median fluorescence (lower = inhibition) (MCF (arbitrary fluorescence units)) in test [5] of 118.
With `O=C(O)/C=C/C(=O)Nc1cccnc1`, the outcome in test [1], in test [4] and in test [6] was inactive. In test [2], this molecule returned a fluorescence, percent of control (lower = inhibition) of 50.8%. The molecule further yielded a GTP binding, percent of control in test [3] of 64.4%. The same molecule gave a GTP binding signal, raw median fluorescence (lower = inhibition) (MCF (arbitrary fluorescence units)) in test [5] of 200.
In the case of `Cc1cc(C)cc(Nc2cc(C(=O)O)c3ccccc3n2)c1`, the molecule was classed as inactive in test [1], in test [4] and in test [6]. In addition, the fluorescence, percent of control (lower = inhibition) in test [2] was determined as 58.9%. For the same molecule, the GTP binding, percent of control in test [3] came out at 80.4%. Also, the GTP binding signal, raw median fluorescence (lower = inhibition) (MCF (arbitrary fluorescence units)) in test [5] was found to be 30.7.
As for `Cc1ccc(Sc2c(C)nn(C(=O)C3CC3)c2C)cc1`, the result in test [1], in test [4] and in test [6] was inactive. The molecule also gave a fluorescence, percent of control (lower = inhibition) in test [2] of 28.8%. Moreover, in test [3], the GTP binding, percent of control was determined as 78.5%. The molecule also yielded a GTP binding signal, raw median fluorescence (lower = inhibition) (MCF (arbitrary fluorescence units)) in test [5] of 236.
As to `CC(C)CCNC(=O)CN(CCCN1CCOCC1)C(=O)Cn1nnc(-c2ccc(F)cc2)n1`, the molecule was classed as inactive in test [1], in test [4] and in test [6]. The fluorescence, percent of control (lower = inhibition) in test [2] came to 98.9%. The same molecule yielded a GTP binding, percent of control in test [3] of 180%. In addition, in test [5], the GTP binding signal, raw median fluorescence (lower = inhibition) (MCF (arbitrary fluorescence units)) worked out at 184.
With `Cc1c(Cl)cccc1NS(=O)(=O)c1ccc2c(c1)C1C=CCC1C(c1ccc(C(=O)O)cc1)N2` (stereo not given), the result in test [1], in test [4] and in test [6] was inactive. The fluorescence, percent of control (lower = inhibition) in test [2] turned out to be 22.3%. The GTP binding, percent of control in test [3] was found to be 72.9%. In test [5], this molecule returned a GTP binding signal, raw median fluorescence (lower = inhibition) (MCF (arbitrary fluorescence units)) of 222.
